{
  "source": "PubChem BioAssay (Tox21)",
  "note": "Records with an inconclusive call do not appear. Activity calls are given as the source filed them. Calls follow the shape of the dose curve; as a rule, active = well fitted cell-killing curve with a large enough effect in the repeat runs; inconclusive = weak or mixed curves, or effect the other way; inactive = flat fitted curve, though single readings scatter. % is scaled to controls: 0 for no effect and ±100 for the full control effect.",
  "data": [
    {"assay": "qHTS assay to identify small molecule agonists of the TGF-beta/Smad signaling pathway - cell viability counter screen (AID 1346829); also: top concentration of the series differs between compounds; nearly all actives have a fitted effect of over 45% in size", "conditions": "SBE-bla HEK293T viability, CellTiter-Glo luminescence, 5 h; series mostly up to 76.8 µM; activity change, negative = cytotoxicity: at the top concentration", "excerpt": "National Center for Advancing Translational Sciences [NCATS]\nNIH Chemical Genomics Center [NCGC]\nU.S. Environmental Protection Agency [EPA]\nNational Institutes of Environmental Health Sciences [NIEHS]\nNational Toxicology Program [NTP]\nU.S. Food and Drug Administration [FDA]\nTransforming growth factor beta (TGF-beta) superfamily consists of a large number of structurally related dimeric proteins that act as hormones or local mediators in regulating a wide range of biological functions. This superfamily includes TGF-betas themselves, the bone morphogenetic proteins (BMPs) and the activins. These ligands induce oligomerization of serine/threonine receptor kinases and phosphorylate the cytoplasmic signaling molecules of Smad protein family. CellSensor SBE-bla HEK 293T cell line (Life Technologies, Carlsbad, CA), responsive to TGF-beta was used to screen Tox21 10K compound library for identification of agonists/antagonists of the Smad signaling pathway. This cell line contains a beta-lactamase reporter gene under control of the Smad binding element (SBE) stably integrated into HEK 293T cells. Also cytotoxicity of the compounds was tested in parallel by measuring the cell viability using CellTiter-Glo assay system in the same wells.\nTox21 Assay Protocol Summary:\nSBE-bla HEK 293T cells were dispensed at 4,000/well in 6 uL of assay medium into black wall/clear-bottom 1536-well plates using a Multidrop Combi (ThermoFisher Scientific, Waltham, MA) dispenser. After the assay plates were incubated at 37 C and 5% CO2 for an overnight, 23 nL of compounds dissolved in DMSO, positive controls or DMSO only was transferred to the assay plate by a Pintool station (Kalypsys, San Diego, CA). The assay plates were incubated at 37 C and 5% CO2 for 5 hr. One uL of LiveBLAzer B/G FRET substrate (Life Technologies) was added using a Flying Reagent Dispenser (FRD, Aurora Discovery, San Diego, CA) and the plates were incubated at room temperature for 2 hr. Fluorescence intensity (405 nm excitation, 460 nm and 530 nm emissions) was measured using an Envision plate reader (PerkinElmer, Shelton, CT). For cytotoxicity read, 4 uL of CellTiter-Glo reagent (Promega Corporation, Madison, WI) was added to each well of the assay plates using FRD. After 30min incubation at room temperature, the luminescence intensity was measured using ViewLux plate reader (PerkinElmer).", "values": [
      {"smiles": "CC(=O)c1ccc2ccccc2c1", "activity change, negative = cytotoxicity": "5.69% (inactive)"},
      {"smiles": "CC(C)CCCO", "activity change, negative = cytotoxicity": "-0.666% (inactive)"},
      {"smiles": "Cc1c(N)c(=O)n(-c2ccccc2)n1C", "activity change, negative = cytotoxicity": "0.989% [at 35.3 µM] (inactive)"},
      {"smiles": "O=S(=O)(O)c1cccc2c(S(=O)(=O)O)cccc12", "activity change, negative = cytotoxicity": "1.12% (inactive)"},
      {"smiles": "CO[C@@]1(NC(=O)C(C(=O)O)c2ccc(O)cc2)C(=O)N2C(C(=O)O)=C(CSc3nnnn3C)CO[C@@H]21", "note": "(stereo not given in full)", "activity change, negative = cytotoxicity": "8.48% [at 35.3 µM] (inactive)"},
      {"smiles": "CCN(Cc1ccccc1)c1ccccc1", "activity change, negative = cytotoxicity": "-5.24% (inactive)"},
      {"smiles": "CC[N+](CC)(CC(=O)Nc1c(C)cccc1C)Cc1ccccc1", "note": "(tested in a mixture with another compound)", "activity change, negative = cytotoxicity": "2.84% [at 35.3 µM] (inactive)"},
      {"smiles": "O=C(c1ccccc1O)c1ccccc1O", "activity change, negative = cytotoxicity": "2.89% (inactive)"},
      {"smiles": "CC(C(=O)O)c1cccc(Oc2ccccc2)c1", "note": "(stereo not given)", "activity change, negative = cytotoxicity": "10.4% [at 35.3 µM] (inactive)"},
      {"smiles": "N[C@H](C(=O)O)[C@@H](O)c1ccc(O)c(O)c1", "activity change, negative = cytotoxicity": "7.53% [at 35.3 µM] (inactive)"},
      {"smiles": "C[C@@H]1CCC[C@H](C)N1", "activity change, negative = cytotoxicity": "-6.46% [at 35.3 µM] (inactive)"},
      {"smiles": "CN1[C@@H]2CC[C@H]1CC(OC(=O)C(O)c1ccccc1)C2", "note": "(stereo not given in full)", "activity change, negative = cytotoxicity": "5.09% [at 35.3 µM] (inactive)"},
      {"smiles": "OCCCCCO", "activity change, negative = cytotoxicity": "1.55% (inactive)"},
      {"smiles": "O=C1CCCCCCCCCCCCCCO1", "activity change, negative = cytotoxicity": "3.11% (inactive)"},
      {"smiles": "CCCCOCCOC(=O)CCCCCCCCC(=O)OCCOCCCC", "activity change, negative = cytotoxicity": "-6.78% (inactive)"},
      {"smiles": "CCCCCCCC1CCCC1=O", "note": "(stereo not given)", "activity change, negative = cytotoxicity": "0.978% (inactive)"},
      {"smiles": "CCOC(=O)C1=NOC(c2ccccc2)(c2ccccc2)C1", "activity change, negative = cytotoxicity": "2.34% (inactive)"},
      {"smiles": "CNC(=O)Nc1ccc(Cl)c(Cl)c1", "activity change, negative = cytotoxicity": "1.59% (inactive)"},
      {"smiles": "CC1CCC(CO)CC1", "note": "(stereo not given)", "activity change, negative = cytotoxicity": "1.42% (inactive)"},
      {"smiles": "O=C(O)CNC(=O)c1ccccc1", "activity change, negative = cytotoxicity": "2.5% [at 35.3 µM] (inactive)"},
      {"smiles": "Cc1nc2ccc(CN(C)c3ccc(C(=O)N[C@@H](CCC(=O)O)C(=O)O)s3)cc2c(=O)[nH]1", "activity change, negative = cytotoxicity": "-4.29% [at 35.3 µM] (inactive)"},
      {"smiles": "CC12CCC(C(=O)C1=O)C2(C)C", "note": "(stereo not given)", "activity change, negative = cytotoxicity": "8.91% (inactive)"},
      {"smiles": "[K+]", "activity change, negative = cytotoxicity": "0.534% (inactive)"},
      {"smiles": "CC(C)C(=O)OC(=O)C(C)C", "activity change, negative = cytotoxicity": "2.96% (inactive)"},
      {"smiles": "Nc1ccn([C@@H]2O[C@H](CO)[C@@H](O)[C@@H]2O)c(=O)n1", "activity change, negative = cytotoxicity": "-1.64% (inactive)"},
      {"smiles": "Nc1ccn([C@@H]2O[C@H](CO)[C@@H](O)C2(F)F)c(=O)n1", "activity change, negative = cytotoxicity": "1.02% [at 35.3 µM] (inactive)"},
      {"smiles": "C[C@@H]1C[C@H]2[C@@H]3C[C@H](F)C4=CC(=O)C(Cl)=C[C@]4(C)[C@@]3(F)[C@@H](O)C[C@]2(C)[C@@]1(O)C(=O)CO", "activity change, negative = cytotoxicity": "13.1% [at 35.3 µM] (inactive)"},
      {"smiles": "CC(C)(C)C(=O)Oc1ccc(S(=O)(=O)Nc2ccccc2C(=O)NCC(=O)O)cc1", "activity change, negative = cytotoxicity": "-5.25% [at 35.3 µM] (inactive)"},
      {"smiles": "COCCOCC(OC)OC", "activity change, negative = cytotoxicity": "2.55% [at 35.3 µM] (inactive)"},
      {"smiles": "NC(N)=NCCN1CCCCCCC1", "activity change, negative = cytotoxicity": "-17.1% [at 0.29 µM] (inactive)"},
      {"smiles": "CC1(C)[C@@H]2CC[C@@]1(C)[C@H](O)C2", "activity change, negative = cytotoxicity": "-3.9% (inactive)"},
      {"smiles": "NCCCC(N)(C(=O)O)C(F)F", "note": "(stereo not given)", "activity change, negative = cytotoxicity": "-0.323% [at 35.3 µM] (inactive)"},
      {"smiles": "CC[N+](C)(CC)CCOC(=O)C1c2ccccc2Oc2ccccc21", "activity change, negative = cytotoxicity": "12.9% [at 35.3 µM] (inactive)"},
      {"smiles": "CCC1C(=O)OCC1Cc1cncn1C", "note": "(stereo not given)", "activity change, negative = cytotoxicity": "1.25% [at 35.3 µM] (inactive)"},
      {"smiles": "CCCCCCCCCCCCCCCCCCO", "activity change, negative = cytotoxicity": "9.99% [at 35.3 µM] (inactive)"},
      {"smiles": "CCOC(=O)COc1cc(-n2ncc(C(F)(F)F)c(C)c2=O)c(F)cc1Cl", "activity change, negative = cytotoxicity": "2.92% (inactive)"},
      {"smiles": "CN1CCN(c2cc3c(nn2)Oc2ccccc2N3C)CC1", "activity change, negative = cytotoxicity": "19.9% [at 15.8 µM] (inactive)"},
      {"smiles": "COc1cc(C(=O)NCc2ccc(OCCN(C)C)cc2)cc(OC)c1OC", "activity change, negative = cytotoxicity": "11% [at 35.3 µM] (inactive)"},
      {"smiles": "CCN(CC#N)c1cccc(C)c1", "activity change, negative = cytotoxicity": "16.7% (inactive)"},
      {"smiles": "C=C(C)C(=O)OCC(O)CO", "note": "(stereo not given)", "activity change, negative = cytotoxicity": "2.83% [at 35.3 µM] (inactive)"}
    ]}
  ]
}
